# Measurements reported in PubChem BioAssay (EPA / NIEHS).
# Calls of active or inactive are those of the source. Rule for the calls: active = hit-call score of the fitted dose curve at least 0.9, where 1 is the maximum; inactive = score below 0.9.
# Test: CCTE_Harrill_HTTr_Viability_MCF7: CCTE's 6-hour Cell Viability Assessment for the High-Throughput Transcriptomics (HTTr) Platform, in MCF-7 cells cultured in DMEM + 10% fetal bovine serum, Harrill Lab (AID 2284010)
# In short: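 MCF-7 cells in DMEM + 10% FBS, 384-well, exposed 6 h to an eight-point dilution series. Membrane integrity scored by high-content imaging of propidium iodide exclusion; bidirectional fit versus DMSO.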
row,SMILES,outcome
1,CCN(CC)CCOC(=O)c1ccc(N)cc1,inactive
2,NCCCCCCN,inactive
3,OCCOCCOCCOCCO,inactive
4,O=[N+]([O-])c1cc(C(F)(F)F)ccc1Cl,inactive
5,Cc1ccc(O)c(C(C)(C)C)c1,inactive
6,CC(CCO)CCc1ccccc1 (stereo not drawn),inactive
7,COc1ccc(O)cc1,inactive
8,Clc1ccc2c(c1)C(N1CCNCC1)=Nc1ccccc1O2,inactive
9,CC(C)=CCCC(C)=CCCC(C)=CCO,inactive
10,CCCCCCCCCCCCCCCC(=O)O,inactive
11,S=C(S)NCCNC(=S)S,inactive
12,Cc1c(N(C)C)c(=O)n(-c2ccccc2)n1C,inactive
13,O=C(O)Cc1cccc2ccccc12,inactive
14,O=C(O)CCCCCCCC(=O)O,inactive
15,CCCc1c(OCCCOc2ccc(OCC(=O)O)cc2)ccc(C(C)=O)c1O,inactive
16,CC(=O)OCCOC(C)=O,inactive
17,Cc1ccc(C(=O)c2cc(O)c(O)c([N+](=O)[O-])c2)cc1,inactive
18,O=C(O)COCCN1CCN(C(c2ccccc2)c2ccc(Cl)cc2)CC1 (stereo not drawn),inactive
19,C[C@]12CC[C@H]3[C@@H](CCC4=CC(=O)CC[C@@]43C)[C@@H]1CC[C@@H]2C(=O)CO,inactive
20,C#C[C@]1(O)CC[C@H]2[C@@H]3CCC4=Cc5oncc5C[C@]4(C)[C@H]3CC[C@@]21C,inactive
21,CC(=O)OCC=Cc1ccccc1,inactive
22,CC(C)Oc1ccccc1O,inactive
23,C=CCOc1nc(OCC=C)nc(OCC=C)n1,inactive
24,O=C(O)c1ccc(C(=O)O)cc1,inactive
25,O=P(c1ccccc1)(c1ccccc1)c1ccccc1,inactive
26,CC1(C)[C@@H]2CC[C@@]1(C)[C@H](O)C2,inactive
27,CC(=O)C(=O)O,inactive
28,CN1Cc2c(N)cccc2C(c2ccccc2)C1 (stereo not drawn),inactive
